The results in this text go back to ChEMBL document CHEMBL3988442, “University of Dundee, Small-Polar-MMV Screening Library” (2021).

Assay [1] deals with T1, Aspartate--tRNA(Asp/Asn) ligase (Mycobacterium tuberculosis (strain ATCC 25618 / H37Rv)) (UniProt P9WFW3).
T1 sequence (whole entry): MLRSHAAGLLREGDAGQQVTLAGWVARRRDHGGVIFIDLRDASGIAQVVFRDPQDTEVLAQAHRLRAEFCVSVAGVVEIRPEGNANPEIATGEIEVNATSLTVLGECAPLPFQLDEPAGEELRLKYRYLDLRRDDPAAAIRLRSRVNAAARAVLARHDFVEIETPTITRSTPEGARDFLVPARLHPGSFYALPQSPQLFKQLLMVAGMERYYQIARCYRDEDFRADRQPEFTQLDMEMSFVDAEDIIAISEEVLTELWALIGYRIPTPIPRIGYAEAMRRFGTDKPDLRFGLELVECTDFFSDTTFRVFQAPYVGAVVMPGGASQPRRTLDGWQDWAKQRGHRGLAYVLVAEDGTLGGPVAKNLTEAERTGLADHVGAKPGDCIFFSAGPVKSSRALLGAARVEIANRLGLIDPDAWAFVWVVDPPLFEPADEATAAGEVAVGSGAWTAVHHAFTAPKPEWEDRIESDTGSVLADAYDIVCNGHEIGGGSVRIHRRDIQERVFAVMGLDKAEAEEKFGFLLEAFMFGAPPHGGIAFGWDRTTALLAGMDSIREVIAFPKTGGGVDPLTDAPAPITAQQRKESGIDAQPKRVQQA
As to the kind of experiment: Assay for Asp RNA synthetase-1 from Mycobacterium tuberculosis. The settings on record: 30 µM. Set-up: scale not given: direction of the effect not stated beside the values. The class given is functional.

The target in assay [2] is Shiga toxin 2 (Escherichia coli O157:H7) (UniProt P09385+P09386). The assay can be described thus: E. coli 0.157:H7 Shiga Toxin SOP - stx2 screening assay. Further details: scale not given: direction of the effect not stated beside the values. The settings on record: 30 µM. It is filed as functional.

For the compound `COCc1ccc(CN2CCC(O)(Cn3ccc4ncccc43)CC2)o1`, the results for the Percent Effect in assay [1] and in assay [2] were 0.485% and -34.6%, respectively.

In the case of `COc1cc(C)c(C(C)NC(=O)Nc2nnc(C)s2)cc1OC` (configuration not stated), the values for the Percent Effect in assay [1] and in assay [2] were -7.26% and 9.98%, respectively.

For the compound `CNc1cc(C)nc(C2CN(Cc3cc[nH]n3)CCO2)c1` (configuration not stated), the Percent Effect in assay [1] is -0.432%; in assay [2], 13.3%.

Take `Cc1noc(C(C)N2CCN(CCCN3CCCC3=O)CC2)n1` (configuration not stated): the values for the Percent Effect in assay [1] and in assay [2] were 0.409% and 4.39%, respectively.

Turning to `Cc1cc(CN(C)C(=O)C2CCCN(C(=O)c3ccc(Cl)cc3)C2)no1` (configuration not stated), the Percent Effect in assay [1] was 8.83%; in assay [2], -26.7%.

Regarding `Cc1noc2nc(C3CCN(Cc4ccncc4)CC3)cc(C(F)F)c12`, the values for the Percent Effect in assay [1] and in assay [2] were 5.43% and -67.8%, respectively.

As for `Cc1cnc2n(c1=O)CC(C(=O)Nc1cccc3cccnc13)CS2` (configuration not stated), the results for the Percent Effect in assay [1] and in assay [2] were 16.3% and 23.5%, respectively.

Turning to `Cc1nc(C)n(C2CCCN(C(=O)Cc3cccnc3)C2)n1` (configuration not stated), the Percent Effect in assay [1] is -4.24%; in assay [2] it was 1.27%.

As to `CC(=O)N(Cc1ncc(C)o1)C1CCN(Cc2ccncc2Cl)C1` (configuration not stated), the Percent Effect came to 2.91% in assay [1] and 16% in assay [2].

Turning to `CN1CC2(CCN(Cc3ccoc3)CC2)COc2ccccc2S1(=O)=O`, the results for the Percent Effect in assay [1] and in assay [2] were -0.268% and -18.6%, respectively.

For `CC(c1cccc(S(N)(=O)=O)c1)N(C)CCc1ccccc1` (configuration not stated), the results for the Percent Effect in assay [1] and in assay [2] were 5.72% and -26.2%, respectively.

As for `CCN(Cc1ccccc1)C(=O)CN1CCCC(Cn2cncn2)C1` (configuration not stated), the Percent Effect came to 2.11% in assay [1] and 3.34% in assay [2].

Consider `Cn1cccc1C(=O)N[C@@H]1CN(CC2CC2)[C@@H]2COC[C@@H]21`, for which the Percent Effect in assay [1] is 1.28%; in assay [2] it was -3.7%.

As to `CCc1ccc(O)c(C(=O)NC2CCN(Cc3ccncc3)CC2)c1`, the Percent Effect in assay [1] is -4.26%; in assay [2] it was -67.7%.

For the compound `COc1cc(C(=O)NC(CC(=O)O)c2cccs2)cc(Cl)c1OC` (configuration not stated), the Percent Effect in assay [1] is 3.71%; in assay [2], -19.3%.

In the case of `CN(C(=O)c1ccccn1)c1nc2c(s1)CCc1c-2cnn1C`, the Percent Effect in assay [1] was 50%; in assay [2], -76.1%.

For `c1ccc(Cn2cncn2)c(CNCC2CNc3ccnn3C2)c1` (configuration not stated), the Percent Effect is 0.425% in assay [1] and -35.2% in assay [2].

For `O=C(NCc1cncc2c1CCN(Cc1cccc(F)c1)C2)C1CC1`, the Percent Effect in assay [1] is 1.78%; in assay [2] it was -32.2%.

`Cc1cc(NC(=O)NCC2CCOC2)no1` (configuration not stated): the figures for the Percent Effect in assay [1] and in assay [2] were -7.54% and -24.3%, respectively.

For `CC(C)NC(=O)Nc1ccc(CNCc2cccc(C#N)c2)cc1`, the figures for the Percent Effect in assay [1] and in assay [2] were 0.232% and -108%, respectively.

For the compound `CCn1ccnc1CN1CCN(CCC(=O)NC(C)(C)C)CC1C` (configuration not stated), the values for the Percent Effect in assay [1] and in assay [2] were -4.35% and 15.4%, respectively.

For `COCC(=O)NCc1cc(=O)n2c(n1)CN(CC1CCOC1)CCC2` (configuration not stated), the Percent Effect is -4.6% in assay [1] and -5.14% in assay [2].

With `CCC(NC(=O)C1CCN(S(C)(=O)=O)CC1)c1ccc(OC)c(OC)c1` (configuration not stated), the Percent Effect is 0% in assay [1] and -10.4% in assay [2].

For the compound `COc1ccc(Nc2nc3c(C)nn(C)c3c(=O)n2C)c(OC)c1`, the Percent Effect in assay [1] is 6.63%; in assay [2] it was -34.2%.

Consider `Cc1cncc(C(=O)N2CCC(Cn3cc(-c4ccsc4)nn3)CC2)c1`, for which the Percent Effect was -0.792% in assay [1] and -26.5% in assay [2].

Regarding `Cc1cccc(N2CCN(CCNC(=O)C(C)n3cncn3)CC2)c1` (configuration not stated), the results for the Percent Effect in assay [1] and in assay [2] were 2.75% and 15.6%, respectively.

For the compound `CC(=O)N1CCn2c(COCc3csc(C)n3)cnc2C1C` (configuration not stated), the figures for the Percent Effect in assay [1] and in assay [2] were -3.29% and -18.6%, respectively.

As to `Cc1nn(CC(C)C)c(N(C)C)c1CNCc1cc2ccccc2[nH]1`, the Percent Effect in assay [1] is -2.12%; in assay [2], 31.1%.

Take `Cc1cc(N(C)C)nc(C2(C)CCCN2C(=O)c2cnccn2)n1` (configuration not stated): the Percent Effect in assay [1] was 1.19%; in assay [2], -0.274%.

As for `CCc1sc(-c2nnc(CNCCn3cc(C)cn3)o2)cc1C`, the Percent Effect in assay [1] was 2.52%; in assay [2], -107%.

For `CN1C(=O)C[C@@H]2[C@@H]1CCN2C(=O)c1ccc[nH]1`, the Percent Effect is -4.63% in assay [1] and -6.89% in assay [2].

On to `CN1[C@H](CN2CCCC2)C[C@@H]2CN(C(=O)Cc3cccs3)CC[C@@H]21`, for which the Percent Effect is 3.89% in assay [1] and -16% in assay [2].

For the compound `O=C(O)c1cc(S(=O)(=O)Nc2ccc(Cl)cc2)cc2c1OCCO2`, the Percent Effect is 0.0437% in assay [1] and -7.1% in assay [2].

For the compound `COCCC(=O)N1C[C@@H]2COC[C@]2(COCc2cccnc2)C1`, the Percent Effect in assay [1] is 2.14%; in assay [2], -6.81%.

In the case of `Cc1ccc(CN(C)C(=O)CN2CCOC(Cn3cncn3)C2)o1` (configuration not stated), the Percent Effect was 2.6% in assay [1] and -9.96% in assay [2].

Regarding `Cc1cnn(CC2CCCN2C(=O)CCCc2nc(C)no2)c1` (configuration not stated), the Percent Effect in assay [1] was -0.389%; in assay [2], -14.7%.

On to `CN(CCCC#N)C1CCCN(Cc2noc(C3CC3)n2)C1` (configuration not stated), for which the Percent Effect is -2.54% in assay [1] and 7.14% in assay [2].

For the compound `CC(C)Nc1ncnc2c1CCN(C(=O)c1ccncc1F)CC2`, the Percent Effect in assay [1] is -1.6%; in assay [2], -6.39%.

As for `CC(O)CC(C)(C)CNC(=O)NCc1cccc(-n2cncn2)c1` (configuration not stated), the Percent Effect in assay [1] was -1.59%; in assay [2], 7%.

Consider `COc1cc2nc(C)n(CC(=O)NCCCN(C)C)c(=O)c2cc1OC`, for which the values for the Percent Effect in assay [1] and in assay [2] were -0.232% and -51.4%, respectively.

As for `CNC(=O)[C@H]1C[C@@H]2CN(C(=O)Nc3ccc(F)cc3)C[C@H]1O2`, the values for the Percent Effect in assay [1] and in assay [2] were -1.56% and -24.2%, respectively.

As to `COc1cccc(COCC(=O)N2CCCC(N3CCCC3)CC2)c1` (configuration not stated), the Percent Effect is -5.12% in assay [1] and 12.6% in assay [2].

With `CCc1cc(O)nc(C2CCCN2C(=O)c2cc(C)no2)n1` (configuration not stated), the values for the Percent Effect in assay [1] and in assay [2] were 7.1% and 1.09%, respectively.

`O=C(Cc1ccccn1)N1C[C@@H]2CC[C@H](C1)N(Cc1ccccc1)C2=O`: the results for the Percent Effect in assay [1] and in assay [2] were -1.24% and -4.09%, respectively.

For `COc1ncccc1NC(=O)NC1CCOc2ccccc21` (configuration not stated), the results for the Percent Effect in assay [1] and in assay [2] were -3.76% and -5.5%, respectively.

For the compound `CC(=O)c1ccc(OCC(=O)NC(C)CCc2ccco2)cc1` (configuration not stated), the Percent Effect in assay [1] is 4.56%; in assay [2], -18.5%.

Turning to `CNC(=O)C1(c2cnccn2)CCCN1C(=O)c1ccccc1OC` (configuration not stated), the figures for the Percent Effect in assay [1] and in assay [2] were -4.66% and -21.4%, respectively.

With `CCCNC(=O)CCC(=O)Nc1ccc(-n2cncn2)c(F)c1`, the values for the Percent Effect in assay [1] and in assay [2] were -1.12% and 5.57%, respectively.

Take `CCOc1ccccc1OC1CCN(C(=O)c2cc[nH]n2)CC1`: the Percent Effect in assay [1] is 0.989%; in assay [2], 39.1%.

Turning to `Cc1ccc(C(=O)N2CCN(Cc3ccsc3)CC2)n1C`, the Percent Effect stood at 1.28% in assay [1] and 3.04% in assay [2].

Turning to `O=C(Cn1ccc2c(Cl)cccc21)N[C@@H](C(=O)O)c1ccccc1`, the Percent Effect in assay [1] was -6.24%; in assay [2], -13.8%.
